Data: the supplement of paper PMC11417369
± gives the standard deviation of the averaged measurements. The full ranking holds about 25,000 sequences; the median of “ln(normalized median fluorescence intensity)” is about 10, and the highest 2% start at about 12. The sample as a whole holds a higher share of the highest values than the screen did.

tested on: PfAP2-G AP2 domain (GST-tagged); assay: gcPBM binding intensity (ln(normalized median fluorescence intensity)); higher = stronger DNA binding
Procedure, shortened: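 The binding buffer was 1× PBS containing 1% milk, 0.2 mg/ml BSA, 0.5% salmon testes DNA and 0.03% Triton X-100. In it, GST-tagged P. falciparum DNA-binding domains expressed in E. coli were applied for 1 h to an Agilent 4 × 180k array of primer-extended double-stranded 36-bp intergenic genomic probes plus negative controls. Binding intensity, read with Alexa488 anti-GST antibody and a 488 nm scan, is the highest Masliner-normalised natural-log median intensity across replicate spots of either probe orientation.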

Sequence | gcPBM binding intensity (ln)
TGATTATCCTATATATATTTCATAATGGAAAAAAAT [TGCATGCA_negctrl_site444] | 9.89 ± 0.35
TTTAAACCTTAATATTGTACGCAAAAAAAAAAAGAA [XGTACX_site3757] | 11.6 ± 1
TGATGCAAGATATATACACACATATAAATATAAATA [CACACA_site7429] | 9.8 ± 0.042
TTATTTTTTTTGTGTTGTACAATTTATTACTACTAA [XGTACX_site346] | 11.3 ± 0.82
GTAATATTATATAGTTGTACTTTTTTTTTATTATAT [XGTACX_site483] | 11.5 ± 1
AAATAAAAAAGTAGTACACACTTCACGATATTTTTT [CACACA_site6015] | 11.6 ± 1
ATAAATAAGATACGTACACACATATACAAAATATAC [CACACA_site3661] | 11.5 ± 0.95
TATTTTGTTTTAAAAGTACACACTTTTAATTAGATT [CACACA_site1180] | 11.5 ± 1
TTATTTTTTAGTAGTACACACTTTTTGTACCTTTTA [CACACA_site4503] | 11.8 ± 1.1
TTGTGTACATATTAAGTGCATATATATATATATATA | 11.7 ± 1.2
TATACATAAAACAGTTCACACATTGTATGAATATAT [CACACA_site4751] | 9.855 ± 0.035
AAAAAAAAAAAGTACACACATACATATAAATATATA [CACACA_site1809] | 11.6 ± 0.95
GTTTATGTATTATTATGTACGTATCATAATATATAT [XGTACX_site2385] | 11.5 ± 0.82
CATACACCCAGACACACACACATATATATATATATA [CACACA_site634] | 10.3 ± 0.39
ATCATAAAAGTATACACACATACATACATATGTACA [CACACA_site2641] | 10.8 ± 0.45
AAATGCGCCATGTGTACACATATATATATATATATA [CACACA_site4649] | 11.5 ± 0.88
ATATTGTGTTATAAATGTACACAATTTCCTTTCATA [XGTACX_site7481] | 11.3 ± 0.79
AAGTCAATTTTTTTTTTTTTTTTTTAACTTATTAAT [TGCATGCA_negctrl_site14] | 9.605 ± 0.078
AAGAATATTAATATAAATAAGTAAATAAATAAATAA [CACACA_negctrl_site417] | 9.78 ± 0.11
AAGATTAAACATTGCACACAGAAATATATTTTCTAT [CACACA_site2374] | 9.91 ± 0.099
AGTTATATGTACTACACACGTACACAAAATAAGATA [CACACA_site3719] | 11.6 ± 0.75
ACTATTTTCTTCAAAACATGCACCACATAAACATAA [TGCATGCA_site200] | 10.6 ± 0.51
TTTTTCTTACATGAGTGTACACACTTTTTTTCAGAA [XGTACX_site138] | 11.7 ± 0.83

Sequence | gcPBM binding intensity (ln)
AATTAAAATAGTAATACACACTTCATAGGAAATGAT [CACACA_site5045] | 9.83 ± 0.014
TTCATCTTAAAATTGGGTACATAACACAAAGTATAA [XGTACX_site1894] | 11.3 ± 0.93
TAAACACATTATATATGTACATAATAAAAAAAAAAA [XGTACX_site7907] | 11.2 ± 0.83
TTTATACTTTCAAAATGTACATATATATATATATAT [XGTACX_site6241] | 11.1 ± 0.63
GAATTTCGATATATGTGTACGCATTTGTATTATAGG [XGTACX_site6332] | 11.7 ± 1.1
AAGATAAAATGATGCACACAAAAGGGTGTAATATAT [CACACA_site1706] | 10.13 ± 0.049
GAAAAAGACAAAAGGTGTACAATATGAAATATATAT [XGTACX_site373] | 11.5 ± 0.86
TACCTAAATAAATGGACACACACATATATATATATA [CACACA_site8407] | 10.8 ± 0.53
CATATGTAGGGAACAATATAATATGCTTTGAATATG [GTGCAC_negctrl_site524] | 10.2 ± 0.14
GATATAATTATGTGTACACAATTTTTTTTTTTTTTT [CACACA_site4501] | 11.7 ± 0.87
TTGCTGTATTTATTTTGTACACATTTGGCATTATAT [XGTACX_site3408] | 11.2 ± 0.73
TATGTTCCGAAGGTTGTACACACATAGAAATATACA [CACACA_site9285] | 11.6 ± 0.8
TAATCTTTCGTACATGTACACACAGAAAAAAAAAAA [CACACA_site8798] | 11.8 ± 1.3
AGAAATTTACAAATACGTACACACATATATATATAT [XGTACX_site3141] | 11.9 ± 1.4
CTTCTTGTAAAATTTGCATGTAATTAAAAGAGAATG [TGCATGCA_site484] | 10.2 ± 0.3
TTTTACAAATGTTTTACACACACATAATTGTATCAA [CACACA_site4166] | 10.1 ± 0.13
ATTTGCTTTTATTTTACACACTTGCTCCTGTTGTAC [CACACA_site1088] | 10.9 ± 0.42
CTTTAAACCCTGAACACACACAAATACACCCAAAAA [CACACA_site4297] | 10.7 ± 0.54
ATTAAATACATTAACACACACACAAATAAATACATA [CACACA_site5583] | 10.2 ± 0.25
TATAAAATATATATCTGTACGTATTTTATTTTTTAT [XGTACX_site6257] | 11.4 ± 0.88
ATAATTATCATAGGATGTACATATTTATTTTGTATA [XGTACX_site7797] | 11.2 ± 0.67
CATATACACGAACACACACACATATATATATATATA [CACACA_site4437] | 10.5 ± 0.68
AGGTACTTTTTTAAAACACACATATAACATATACAC [CACACA_site6629] | 11.3 ± 1.1

Sequence | gcPBM binding intensity (ln)
ATATTATTTTAAAGTACACACATATATTAAGATATA [CACACA_site5306] | 11.4 ± 1
AAGTTTTATTTAAATTGTACTAAAATTTTTATATTA [XGTACX_site7065] | 11 ± 0.69
ATATATATATATATATGTACTCATATTTTATTATTT [XGTACX_site898] | 11.4 ± 0.94
TATACAATATTTATAACACACATATTTATATAAACT [CACACA_site6932] | 9.885 ± 0.078
ATATATATTTATAGGTGTACAAAATACTATTTTAGG [XGTACX_site8499] | 11.3 ± 0.82
AAAAATATAATATAATGTACACAAAAAAAAAAAATC [XGTACX_site1427] | 11.4 ± 0.71
ATGGATAATAATAAGTGTACACATATATTTAGAAGA [XGTACX_site244] | 11.8 ± 0.86
TAAATATTTTTTTAGACACACATATATCTATGATAT [CACACA_site1107] | 9.705 ± 0.049
TTTTTATTTGGTTGTGTACACATATATATATATATA [CACACA_site5844] | 11.6 ± 0.94
ATATATTAATAATTTTGTACGCATTTCCTTTTTATT [XGTACX_site1638] | 11.5 ± 1
AAAAAAAAATGTCATGGTACACAATTTTTTCTTTTT [XGTACX_site4505] | 11 ± 0.56
ATATATACCTAAGACACACACATATAGATTTATATA [CACACA_site6498] | 9.97 ± 0.028
AAGTATAAAAAAAGGCGTACAAAAAAAAAAAAAAAA [XGTACX_site7309] | 11.7 ± 0.9
AAAGATAAAATATTATGTACATATATATATATATAT [XGTACX_site5079] | 11.1 ± 0.56
TTATATTTATATTTATGTACATATTTTGTGTGAAAA [XGTACX_site2367] | 11.4 ± 0.97
ATAAAAAAAATAAAAAGTACAAAAAAAAAAAATGGA [XGTACX_site136] | 11.3 ± 0.71
AGAAAAATTATTTTGCGTACATATTTACAATAAAAA [XGTACX_site2144] | 11.5 ± 0.75
ATAATAAATTATTATGTACACACATAATAGTATATA [CACACA_site8538] | 11.3 ± 0.88
AATAAATATATGTACACACACAAATATATACATATC [CACACA_site1903] | 11.3 ± 0.63
ATGTTTTATAAAAGGCGTACACATATGCTTAAGTAA [XGTACX_site6232] | 11.8 ± 0.94
CTTTGGTTATAACACACATGCACACGTAAATAAATA [TGCATGCA_site976] | 10.5 ± 0.25
